Records with an inconclusive call do not appear. Unmarked numbers belong to inactive results. Calls follow the shape of the dose curve; as a rule, active = well fitted activation curve with a large enough effect in the signal ratio in the repeat runs (not every such curve was filed as active); inconclusive = weak or mixed curves, or effect the other way; inactive = flat fitted curve, though single readings scatter; the % refers to the signal ratio.
% is scaled to controls: 0 for no effect and ±100 for the full control effect.

The test is described as follows: qHTS assay to identify small molecule agonists of the endoplasmic reticulum stress response signaling pathway (AID 1159516). The conditions noted are these: ESRE-bla HeLa, ER stress beta-lactamase reporter, 5 h; series mostly up to 61 µM; activation: at the top concentration. The text has this:
National Center for Advancing Translational Sciences [NCATS]
NIH Chemical Genomics Center [NCGC]
U.S. Environmental Protection Agency [EPA]
National Institutes of Environmental Health Sciences [NIEHS]
National Toxicology Program [NTP]
U.S. Food and Drug Administration [FDA]
Endoplasmic Reticulum (ER) plays an important role in cellular signaling, protein folding/maturation, stress response, lipid biosynthesis, calcium storage and release etc. Under stress conditions, proteins in ER misfold or unfold, and leading to the expression of ER stress responsive genes. ER stress has been associated with a variety of pathophysiological conditions such as cancer, inflammation, neurodegenerative diseases, diabetes, ischemic heart disease etc. To identify the compounds that induce ER stress response, an ER stress reporter cell line, CellSensor ESRE-bla HeLa (Life Technologies, Carlsbad, CA) containing a beta-lactamase reporter gene under control of the Endoplasmic reticulum Stress Response Element (ESRE) was used to screen Tox21 10K compound library.
Tox21 Assay Protocol Summary:
ESRE-bla HeLa cells were dispensed at 1,500 cells/6 uL of assay medium per well into black wall/clear-bottom 1536-well plates using a Multidrop Combi (ThermoFisher Scientific, Waltham, MA) dispenser. After the assay plates were incubated at 37 C and 5% CO2 for an overnight, 23 nL of compounds dissolved in DMSO, positive controls or DMSO only was transferred to the assay plate by a Pintool station (Kalypsys, San Diego, CA). The assay plates were incubated at 37 C and 5% CO2 for 5 hr. One uL of LiveBLAzer B/G FRET substrate (Life Technologies) was added using a Flying Reagent Dispenser (Aurora Discovery, San Diego, CA) and the plates were incubated at room temperature for 2 hr. Fluorescence intensity (405 nm excitation, 460 nm and 530 nm emissions) was measured using an Envision plate reader (PerkinElmer, Shelton, CT).
Consider `CCCCCCOC(=O)NC(=N)c1ccc(NCc2nc3cc(C(=O)N(CCC(=O)OCC)c4ccccn4)ccc3n2C)cc1`, for which the “activation” value was 1.85%.

Regarding `C=CCOC(=O)CCC1CCCCC1`, the “activation” value was -0.248%.

Turning to `COc1ccnc(CS(=O)c2nc3ccc(OC(F)F)cc3[nH]2)c1OC` (stereo not given), the “activation” value is -1%.

With `CCN(CC)c1ccc2c(-c3ccccc3C(=O)O)c3ccc(=[N+](CC)CC)cc-3oc2c1`, the “activation” value is -4.11%.

As to `CCCCCCCCCCCCN1CCCCCC1=O`, the “activation” value is 5.99%.

As to `Nc1c(CC(=O)O)cccc1C(=O)c1ccc(Br)cc1`, the “activation” value was -2.2%.

For the compound `CC(=O)[O][Al][O]C(C)=O`, the “activation” value was 3.28%.

For the compound `C[C@@H](c1ncncc1F)C(O)(Cn1cncn1)c1ccc(F)cc1F` (stereo not given in full), the “activation” value was 1.03%.

On to `CCCCC(CC)CN1C(=O)C2C3C=CC(C3)C2C1=O` (stereo not given), for which the “activation” value is -3.82%.

Consider `O=C(NCCO[N+](=O)[O-])c1cccnc1`, for which the “activation” value was 0.0546%.

Consider `O=[N+]([O-])c1ccc(NCCO)c(OCCO)c1`, for which the “activation” value was -1.85%.

As for `CCCOC(C(=O)OC1CCN(C)CC1)(c1ccccc1)c1ccccc1`, the “activation” value is 0.448%.

Turning to `CN(C)CCN(Cc1ccsc1)c1ccccn1`, the “activation” value is 0.164%.

For `O=[N+]([O-])c1ccc2[nH]ncc2c1`, the “activation” value was -4.03%.

For the compound `CCCCC(=O)OCC(=O)[C@H]1[C@H](C)C[C@H]2[C@@H]3C[C@H](F)C4=CC(=O)C=C[C@]4(C)[C@@]3(F)[C@@H](O)C[C@@]21C`, the “activation” value is -0.211%.

For `CC(C)(C)Cl`, the “activation” value is 2.87% [at 78.8 µM].

In the case of `C[N+](C)(C)CCOC(=O)CCC(=O)OCC[N+](C)(C)C`, the “activation” value is -0.68%.

Turning to `CC(=O)c1ccc2c(c1)N(CCCN1CCC(CCO)CC1)c1ccccc1S2`, the “activation” value is -3.09%.

Take `C/C(=C(\CCOP(=O)(O)O)SC(=O)c1ccccc1)N(C=O)Cc1cnc(C)nc1N`: the activation is -0.946% [at 6.95 µM].

As for `O=C(O)C1(C(=O)Nc2ccc(Cl)cc2Cl)CC1`, the “activation” value was -5.17%.

`CCCCCCCC/C=C\CCCCCCCC(=O)OCC`: the “activation” value is -1.05%.

In the case of `Nc1ccc(N)c2c1C(=O)c1ccccc1C2=O`, the “activation” value is -0.384%.

In the case of `CCCNCC(O)COc1ccccc1C(=O)CCc1ccccc1` (stereo not given), the “activation” value is -0.164%.

Turning to `COc1cc(C(=O)OCCCN2CCCN(CCCOC(=O)c3cc(OC)c(OC)c(OC)c3)CC2)cc(OC)c1OC`, the “activation” value was 0.613%.

With `CN(C)c1ccc(C(c2ccccc2)c2ccc(N(C)C)cc2)cc1`, the “activation” value is 1.23%.

For the compound `Cc1ccc(C(C)OC(=O)C2(C)CCC(C(=O)O)C2(C)C)cc1` (stereo not given), the “activation” value is 2.29%.

On to `CCC(Cl)CCC(Cl)C(Cl)CC(Cl)C(Cl)C(Cl)CCl` (stereo not given), for which the “activation” value is 0.417%.

Consider `CC(=O)OC[C@H]1O[C@@H](n2ncc(=O)[nH]c2=O)[C@H](OC(C)=O)[C@@H]1OC(C)=O`, for which the “activation” value is 1.52%.

On to `CC(CC=O)c1ccccc1` (stereo not given), for which the “activation” value was -1.56%.

As to `CCCCCCCCCc1ccc(OCCOCCO)cc1`, the “activation” value was 6.53% [at 28.5 µM].

On to `CCCCC/C=C\C/C=C\CCCCCCCC(=O)NC(C)c1ccccc1` (stereo not given), for which the “activation” value is 1.68%.

With `OCc1cc(C(O)CNCCCCCCOCCCCc2ccccc2)ccc1O` (stereo not given), the “activation” value is -4.23%.

With `COc1cc2nc(N3CCN(C(=O)C4COc5ccccc5O4)CC3)nc(N)c2cc1OC` (stereo not given), the “activation” value is 0.105%.

In the case of `CN(Cc1ccc(C(C)(C)C)cc1)Cc1cccc2ccccc12`, the “activation” value was -0.0546%.

With `C[N+]1(C)CCC(OC(=O)C(O)(c2ccccc2)C2CCCC2)C1` (stereo not given), the “activation” value was -1.87%.

For `O=C(O)C1(C(=O)O)CCC1.[NH2-].[NH2-].[Pt+2]`, the “activation” value is 0.369%.

Take `CCCCC`: the “activation” value is -0.386%.

For the compound `Cc1oc(-c2ccccc2)nc1CCOc1cccc2c1ccn2CCC(=O)O`, the “activation” value is -3.92%.

On to `CCCCCCCCCCCCCCCCOS(=O)(=O)O`, for which the “activation” value is 0.154%.

Consider `COc1cc(Cl)ccc1Oc1ccc(Cl)cc1Cl`, for which the “activation” value is 0.154%.

For the origin of these results see PubChem BioAssay (Tox21).
